Results: the supplement of paper PMC11172423
A number with no mark means an inactive call.

Tested on: Falciformispora senegalensis CBS197.79
Assay: growth relative to untreated control; higher = less inhibition, active = 20 or less
Procedure, shortened: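 Growth was expressed as metabolic activity relative to the untreated growth control, with both corrected using a blank of medium plus dye. Hyphal fragments of M. mycetomatis MM55 or F. senegalensis CBS197.79 were suspended to 68–72% transmission at 660 nm in colourless RPMI 1640 containing L-glutamine and MOPS. In 96-well plates they were exposed to compound at 100 or 25 µM for 7 days at 37 °C, and viability was read with MTS (2 h, 490 nm) or resazurin (600 nm).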

Row | SMILES | growth (25 µM) | growth (100 µM)
1 | O=C(Nc1ccc([N+](=O)[O-])cc1Cl)c1cc(Cl)ccc1O | 0% (active) | 0% (active)
2 | Cc1cccnc1-c1noc(-c2ccccc2)n1 | 99.3% | 98%
3 | Cc1ncc([N+](=O)[O-])n1CC(C)O (configuration not stated) | 93.4% | 100%
4 | CS(=O)(=O)NC1CCN(C(=O)c2ccc(Nc3nccc(-c4cc(Cl)cc(C(F)(F)F)c4)n3)cc2)C1 (configuration not stated) | 93.2% | 82.5%
5 | CN(c1ncc2nc(Nc3cc(Cl)cc(C(F)(F)F)c3)n(C3CCNCC3)c2n1)C1CC1 | 90.9% | 12.3% (active)
6 | NS(=O)(=O)OC[C@@H]1C[C@@H](n2ccc3c(N[C@H]4CCc5ccccc54)ncnc32)C[C@@H]1O | 112% | 101%
7 | CCN1CCC(c2cc(C)c3nc(-c4cc5c(C)nc(C)cn5n4)cc(=O)n3c2)CC1 | 104% | 107%
8 | COc1ccc(-n2nc(C)c3c2NC(=O)CC3c2ccccc2OCc2ccc(F)cc2)cc1 (configuration not stated) | 82.5% | 77.9%
9 | Cc1ccc(NC(=O)c2ccc(CN3CCN(C)CC3)cc2)cc1Nc1nccc(-c2cccnc2)n1 | 95.1% | 103%
10 | O=C(O)c1ccc2c(c1)nc(Nc1cccc(Cl)c1)c1ccncc12 | 97.2% | 97.3%
11 | FC(F)(F)c1cc(Cl)cc(Nc2nc3cnc(NC4CCOCC4)nc3n2C2CCNCC2)c1 | 93.9% | 79.8%
